# PubChem BioAssay (NCI)
# “And” between values parts separate entries of the source, which are not always exact repeats. Identical values can stand only once. This is part of a sample that, as a whole, favours compounds with a hit. Of some 83,000 tested, about 20% had one in any assay.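 Percent growth is the endpoint: 0 to 100 indicates growth inhibition (40 means 60% inhibition), 0 means no net growth, and negative values indicate cell death.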 The source made the active and inactive calls. How the source made its calls: active means growth percent below 10; inactive means the rest.
# Tested on: HL-60(TB) leukemia
# Assay: NCI-60 one-dose screen, 48 h (100 = growth as untreated, 0 = no growth, -100 = all killed)
smiles,measurement,setting,value
Cc1cc2c(F)c(Oc3ncnn4cc(OC[C@@H](C)OC(=O)[C@H](C)N)c(C)c34)ccc2[nH]1,growth,10 µM unless noted,12.6% (inactive)
O=C(Cc1ccccc1)NC(c1ccc(Cl)cc1)c1c(O)ccc2ccccc12 (centres undefined),growth,10 µM unless noted,7.2% (active)
CCN1CCN(CCC(=O)Nc2cccc(-n3cc(-c4ccncc4)c(-c4ccc(Cl)c(OC)c4)n3)c2)CC1,growth,10 µM unless noted,-42.1% (active)
N#Cc1c(N)nc(N)nc1Nc1ccc(Br)cc1,growth,10 µM unless noted,93.3% (inactive)
OC(COc1ccccc1Cl)COc1ccccc1Cl,growth,10 µM unless noted,94.3% (inactive)
O=C(OCc1ccc2c(Cl)cc(Cl)c(O)c2n1)N1CCN(C(=O)c2cc3cc(F)ccc3[nH]2)CC1,growth,10 µM unless noted,-49.4% (active)
O=C(NC1CCN(Cc2ccccc2)CC1)c1cc2nc(-c3ccc(Cl)s3)cc(C(F)(F)F)n2n1,growth,10 µM unless noted,58.6% (inactive)
N#CCSc1nnc2n(Cc3ccccc3)c(=O)c3c4c(sc3n12)CCCC4,growth,10 µM unless noted,81.7% (inactive)
CC(=O)OC1CC2C(C)(C)OC3CC(=O)OCC32C2CCC3(C)C(=CCC3c3ccoc3)C12C (centres undefined),growth,10 µM unless noted,116% (inactive)
COc1cc2c(cc1OC)C(C(CCCCCC(CCC(C)C)C1NCCc3cc(OC)c(OC)cc31)CCC(C)C)NCC2 (centres undefined),growth,10 µM unless noted,-12.4% (active)
O=C1c2ccccc2-c2c1nc1ccccc1[n+]2[O-],growth,10 µM unless noted,101% (inactive)
Nc1nc(N)c2cc(Sc3ccc(Cl)cc3)ccc2n1,growth,10 µM unless noted,27.5% (inactive)
C=CCc1c(O)c(C(=O)/C=C/c2ccc(Cl)cc2)c(OC)c2ccoc12,growth,10 µM unless noted,25.4% (inactive)
N#Cc1c(-c2ccccc2)cc(-c2ccccc2)n(CCCCCC(=O)Nc2ccccc2N)c1=O,growth,10 µM unless noted,2.68% (active)
C=C(C)[C@@H]1CC[C@]2(COCCC#N)CC[C@]3(C)[C@H](CC[C@@H]4[C@@]5(C)Cc6c([nH]c7ccccc67)C(C)(C)[C@@H]5CC[C@]43C)[C@@H]12,growth,10 µM unless noted,101% (inactive)
COc1ccc(-c2[nH]ncc2Nc2cc(OC)c(OC)c(OC)c2)cc1,growth,10 µM unless noted,31.6% (inactive)
CN(C)CCn1cc(-c2ccc3c(Nc4ccc(CC(=O)Nc5cccc(F)c5)cc4)ncnc3c2)cn1,growth,10 µM unless noted,-55.3% [30 µM] (active)
CCCCN(CCCC)CCc1c(C)cc(C)c(CCN(CCCC)CCCC)c1O,growth,10 µM unless noted,7.15% (active)
O=C(NC(Cc1cn(Cc2ccccc2)cn1)C(=O)O)OCC1c2ccccc2-c2ccccc21 (centres undefined),growth,10 µM unless noted,87.4% (inactive)
O=C(O)/C=C/C=C/c1ccccc1,growth,10 µM unless noted,106% (inactive) and 112% (inactive)
Cc1[nH]c2ccc(F)cc2c1CCNC(=O)C1CCN(C(=O)c2ccccc2)CC1,growth,10 µM unless noted,102% [25 µM] (inactive)
O=C1C2=C(CCN(Cc3ccccc3)C2)N2CCN=C2N1Cc1ccc(F)cc1F,growth,10 µM unless noted,27.8% (inactive)
O=C(NCc1cccnc1)c1ccc([N+](=O)[O-])o1,growth,10 µM unless noted,9.68% (active)
O=c1cc(-c2ccccc2)oc2cc(OCc3cn(Cc4ccc(F)cc4)nn3)cc(OCc3cn(Cc4ccc(F)cc4)nn3)c12,growth,10 µM unless noted,98% (inactive)
O=C(Nc1ccc(C2=NCCCN2)cc1)Nc1ccc(C2=NCCCN2)cc1,growth,10 µM unless noted,87.4% (inactive)
Nc1c(C(=O)Nc2cccc3ccccc23)sc2nc3c(cc12)C(=O)CCC3,growth,10 µM unless noted,3.95% (active)
COC(=O)[C@H](CC(C)C)NC(=O)NC(=O)NC(=O)CI,growth,10 µM unless noted,50.7% (inactive)
CCn1ccnc1C(=O)/C=C/c1ccc(CC(=O)Nc2ccc(F)cc2)cc1,growth,10 µM unless noted,27.9% (inactive)
Oc1ccc(Cc2ccccc2Cl)c(O)c1,growth,10 µM unless noted,97.4% (inactive)
COc1cccc(C2C(C#N)=C(N)Oc3cc4c(cc32)OCO4)c1 (centres undefined),growth,10 µM unless noted,-45% (active)
CCC1OC(OC)C=CC1=O (centres undefined),growth,10 µM unless noted,77% (inactive)
CC(C)(C)c1cc(C(=O)Nc2ccc(C(=O)NCCN)cc2)cc(C(C)(C)C)c1,growth,10 µM unless noted,-68.4% (active)
CCN(CC)c1ccc(/C=C/c2ccc3cc(C)ccc3[n+]2CC)cc1,growth,10 µM unless noted,-41.5% (active)
NNC(=O)Nc1ccccc1,growth,10 µM unless noted,102% (inactive)
S=C(NCc1ccc2c(c1)OCO2)N1CCN(c2ncnc3c2oc2ccccc23)CC1,growth,10 µM unless noted,19.7% (inactive)
CCCCCN(CCCCC)CC(O)c1cc2c(c3ccccc13)CCCC2 (centres undefined),growth,10 µM unless noted,18.6% (inactive) and 58.1% (inactive)
CC(C)Cc1ccc(C(C)C(=O)NCc2ccc(Cn3c(=O)sn(CCCI)c3=O)cc2)cc1 (centres undefined),growth,10 µM unless noted,74.9% (inactive) and -41.5% (active)
CC(=O)/C=C/c1ccc(N(C)Cc2ccc(C(C)(C)C)cc2)cc1,growth,10 µM,53.9% (inactive)
same,growth,100 µM,-48.9% (active)
